Where “and” joins values, the source holds several entries; their conditions need not be identical. Equal values may be shown once. The source holds several records for some structures; these can differ, active in one and inactive in another. Calls of active or inactive are those of the source. The calls were made as follows: active = hit-call score of the fitted dose curve at least 0.9, where 1 is the maximum; inactive = score below 0.9.
Experiments:
[1] = read-out: Macrophage colony-stimulating factor (MCSF), CSF1 (gene 1435); assay: BSK_hDFCGF_MCSF: BioMAP Diversity Plus: hDFCGF Assay for Macrophage colony-stimulating factor (MCSF) Biomarker Activity (AID 2283060); conditions: primary human foreskin fibroblasts; actives raise or lower the signal
Outline: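 fibroblasts (human foreskin, primary), 24 h post-dose; M-CSF by ELISA; bidirectional fit, DMSO = baseline.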

[2] = BSK_hDFCGF_SRB: Viability Assessment in the BioMAP Diversity Plus: hDFCGF Assay (AID 2283061); conditions: primary human foreskin fibroblasts;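 also: cells exposed to compound for 24 h before the read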
Outline: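 SRB-based viability read on primary human skin fibroblasts at 24 h: TCA fixation, 0.1% dye, 560 nm. Gain or loss of signal is fitted against the DMSO negative control.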

[3] = read-out: TIMP metallopeptidase inhibitor 1 (TIMP1), TIMP1 (gene 7076); assay: BSK_hDFCGF_TIMP1: BioMAP Diversity Plus: hDFCGF Assay for TIMP metallopeptidase inhibitor 1 (TIMP1) Biomarker Activity (AID 2283062); conditions: primary human foreskin fibroblasts; actives raise or lower the signal
Outline: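 Bidirectional curve fitting against DMSO baseline yielded this endpoint, based on ELISA detection of TIMP-1 in primary human foreskin fibroblasts exposed to compound for 24 h.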

[4] = read-out: Monokine induced gamma interferon (MIG), CXCL9 (gene 4283); assay: BSK_hDFCGF_MIG: BioMAP Diversity Plus: hDFCGF Assay for Monokine induced gamma interferon (MIG) Biomarker Activity (AID 2283063); conditions: primary human foreskin fibroblasts; actives raise or lower the signal
Outline: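 Endpoint derived by bidirectional fitting relative to DMSO; MIG quantified via ELISA in primary human foreskin fibroblasts harvested 24 h after dosing.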

[5] = read-out: Matrix Metallopeptidase 1 (MMP1), MMP1 (gene 4312); assay: BSK_hDFCGF_MMP1: BioMAP Diversity Plus: hDFCGF Assay for Matrix Metallopeptidase 1 (MMP1) Biomarker Activity (AID 2283064); conditions: primary human foreskin fibroblasts; actives raise or lower the signal
Outline: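 Primary human foreskin fibroblasts exposed to chemicals for 24 h; MMP1 measured by ELISA. Cytotoxicity tracked by SRB staining in parallel cultures; bidirectional fit relative to DMSO.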

[6] = read-out: Vascular cell adhesion molecule 1 (VCAM1), VCAM1 (gene 7412); assay: BSK_hDFCGF_VCAM1: BioMAP Diversity Plus: hDFCGF Assay for Vascular cell adhesion molecule 1 (VCAM1) Biomarker Activity (AID 2283065); conditions: primary human foreskin fibroblasts; actives raise or lower the signal;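 as to AC50: VCAM-1 protein level quantified by ELISA after 24 h chemical exposure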
Outline: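 Measured after 24 h chemical treatment of primary human skin fibroblasts, VCAM-1 was detected by ELISA and concentration-response analysed in both directions versus DMSO vehicle.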

[7] = read-out: Plasminogen activator inhibitor-1 (PAI1), SERPINE1 (gene 5054); assay: BSK_hDFCGF_PAI1: BioMAP Diversity Plus: hDFCGF Assay for Plasminogen activator inhibitor-1 (PAI1) Biomarker Activity (AID 2283066); conditions: primary human foreskin fibroblasts; actives raise or lower the signal
Outline: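 PAI-1 levels, determined by ELISA, served as the endpoint in human foreskin fibroblast cultures exposed to compound for 24 h, with DMSO as baseline.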

[8] = read-out: Intercellular Adhesion Molecule 1 (ICAM1), ICAM1 (gene 3383); assay: BSK_KF3CT_ICAM1: BioMAP Diversity Plus: KF3CT Assay for Intercellular Adhesion Molecule 1 (ICAM1) Biomarker Activity (AID 2283067); conditions: primary human keratinocytes with fibroblasts; actives raise or lower the signal
Outline: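 Bidirectional curve fitting against a DMSO baseline was applied to ICAM-1 ELISA signal from primary human skin co-cultures harvested 24 h after treatment, with SRB staining of parallel wells for overt cytotoxicity.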

[9] = read-out: Interferon-gamma inducible Protein 10 (IP10), CXCL10 (gene 3627); assay: BSK_KF3CT_IP10: BioMAP Diversity Plus: KF3CT Assay for Interferon-gamma inducible Protein 10 (IP10) Biomarker Activity (AID 2283068); conditions: primary human keratinocytes with fibroblasts; actives raise or lower the signal
Outline: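 Human keratinocyte plus foreskin fibroblast primary co-culture exposed to test chemical for 24 h; IP-10 measured by ELISA. Concentration-response fitted bidirectionally against DMSO control as baseline.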

[10] = BSK_KF3CT_SRB: Viability Assessment in the BioMAP Diversity Plus: KF3CT Assay (AID 2283069); conditions: primary human keratinocytes with fibroblasts;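 also: total protein by sulforhodamine B staining as a cytotoxicity measure; read 24 h after compound addition; fitted for both signal gain and loss against DMSO baseline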
Outline: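 Human keratinocyte and foreskin fibroblast co-culture exposed to chemical for 24 h. Total protein measured in parallel cultures by 0.1% sulforhodamine B staining after 10% TCA fixation, read at 560 nm; bidirectional fit relative to DMSO.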

[11] = read-out: Interleukin-1 alpha (IL1a), IL1A (gene 3552); assay: BSK_KF3CT_IL1a: BioMAP Diversity Plus: KF3CT Assay for Interleukin-1 alpha (IL1a) Biomarker Activity (AID 2283070); conditions: primary human keratinocytes with fibroblasts; actives raise or lower the signal
Outline: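 Primary human keratinocyte plus foreskin fibroblast co-culture, dosed and measured at 24 h in 96-well plates. IL-1a level quantified by ELISA; bidirectional fit relative to DMSO.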

[12] = read-out: TIMP metallopeptidase inhibitor 2 (TIMP2), TIMP2 (gene 7077); assay: BSK_KF3CT_TIMP2: BioMAP Diversity Plus: KF3CT Assay for TIMP metallopeptidase inhibitor 2 (TIMP2) Biomarker Activity (AID 2283071); conditions: primary human keratinocytes with fibroblasts; actives raise or lower the signal
Outline: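 Keratinocyte–fibroblast co-culture, 24 h exposure; TIMP-2 ELISA, DMSO-normalised bidirectional fit. Parallel SRB (0.1%, TCA-fixed, 560 nm) total-protein staining gauges cytotoxicity.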

[13] = read-out: Transforming growth factor beta 1 (TGFb1), TGFB1 (gene 7040); assay: BSK_KF3CT_TGFb1: BioMAP Diversity Plus: KF3CT Assay for Transforming growth factor beta 1 (TGFb1) Biomarker Activity (AID 2283072); conditions: primary human keratinocytes with fibroblasts; actives raise or lower the signal
Outline: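 Signal changes in either direction, relative to DMSO, define activity here. TGF-b1 is read by ELISA from a human keratinocyte-fibroblast co-culture 24 h post-dose.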

[14] = read-out: C-C motif chemokine 2 (Homo sapiens) (UniProt P13500); assay: BSK_KF3CT_MCP1: BioMAP Diversity Plus: KF3CT Assay for Monocyte Chemoattractant Protein 1 (MCP1/CCL2) Biomarker Activity (AID 2283073); conditions: primary human keratinocytes with fibroblasts; actives raise or lower the signal
Outline: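 Biomarker MCP-1 is measured by ELISA in primary human keratinocytes co-cultured with foreskin fibroblasts, 24 h after chemical treatment; DMSO serves as the negative control and activity baseline.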

[15] = read-out: Matrix Metallopeptidase 9 (MMP9), MMP9 (gene 4318); assay: BSK_KF3CT_MMP9: BioMAP Diversity Plus: KF3CT Assay for Matrix Metallopeptidase 9 (MMP9) Biomarker Activity (AID 2283074); conditions: primary human keratinocytes with fibroblasts; actives raise or lower the signal;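 as to AC50: MMP9 protein level quantified by ELISA in the co-culture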
Outline: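 Human keratinocyte and foreskin fibroblast co-culture exposed to chemicals for 24 h; MMP9 biomarker measured by ELISA, bidirectional fitting relative to DMSO; cytotoxicity tracked by SRB total protein staining in parallel cultures.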

[16] = read-out: urokinase plasminogen activator (uPA), PLAU (gene 5328); assay: BSK_KF3CT_uPA: BioMAP Diversity Plus: KF3CT Assay for urokinase plasminogen activator (uPA) Biomarker Activity (AID 2283075); conditions: primary human keratinocytes with fibroblasts; actives raise or lower the signal
Outline: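 Primary human keratinocyte/foreskin fibroblast co-culture exposed to chemical; uPA measured by ELISA at 24 h. Bidirectional fit versus DMSO, with parallel SRB total-protein staining for cytotoxicity.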

CD40, CD40 (gene 958) = assay: BSK_LPS_CD40: BioMAP Diversity Plus: LPS Assay for CD40 Biomarker Activity (AID 2283076); conditions: primary human HUVEC with PBMC; actives raise or lower the signal
Outline: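 Using a multiplexed primary human co-culture (umbilical vein endothelium plus PBMC), CD40 was read by ELISA 24 h after dosing, with cytotoxicity tracked by sulforhodamine B staining of parallel cultures and activity fitted bidirectionally versus DMSO.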

[17] = read-out: E-selectin (Homo sapiens) (UniProt P16581); assay: BSK_LPS_Eselectin: BioMAP Diversity Plus: LPS Assay for Eselectin Biomarker Activity (AID 2283077); conditions: primary human HUVEC with PBMC; actives raise or lower the signal
Outline: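 Dose chemical onto LPS-driven HUVEC/PBMC co-culture; after 24 h, run ELISA for E-selectin; fit up- and down-going responses relative to DMSO control.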

[18] = read-out: Interleukin-8 (IL8), CXCL8 (gene 3576); assay: BSK_LPS_IL8: BioMAP Diversity Plus: LPS Assay for Interleukin-8 (IL8) Biomarker Activity (AID 2283078); conditions: primary human HUVEC with PBMC; actives raise or lower the signal
Outline: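 In this LPS system, chemical-treated human umbilical vein endothelium/PBMC co-cultures were harvested at 24 h for IL-8 ELISA.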

[19] = BSK_LPS_SRB: Viability Assessment in the BioMAP Diversity Plus: LPS Assay (AID 2283079); conditions: primary human HUVEC with PBMC;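 also: total protein by sulforhodamine B absorbance as a cytotoxicity measure; measured one day after compound addition; fitted in both directions against DMSO so loss or gain of signal counts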
Outline: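 Cytotoxicity endpoint in human endothelial–PBMC co-culture: 24 h exposure, then SRB (0.1%) staining, 560 nm read.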

Measured: AC50

E-selectin (Homo sapiens), sequence (P16581 whole entry, looked up): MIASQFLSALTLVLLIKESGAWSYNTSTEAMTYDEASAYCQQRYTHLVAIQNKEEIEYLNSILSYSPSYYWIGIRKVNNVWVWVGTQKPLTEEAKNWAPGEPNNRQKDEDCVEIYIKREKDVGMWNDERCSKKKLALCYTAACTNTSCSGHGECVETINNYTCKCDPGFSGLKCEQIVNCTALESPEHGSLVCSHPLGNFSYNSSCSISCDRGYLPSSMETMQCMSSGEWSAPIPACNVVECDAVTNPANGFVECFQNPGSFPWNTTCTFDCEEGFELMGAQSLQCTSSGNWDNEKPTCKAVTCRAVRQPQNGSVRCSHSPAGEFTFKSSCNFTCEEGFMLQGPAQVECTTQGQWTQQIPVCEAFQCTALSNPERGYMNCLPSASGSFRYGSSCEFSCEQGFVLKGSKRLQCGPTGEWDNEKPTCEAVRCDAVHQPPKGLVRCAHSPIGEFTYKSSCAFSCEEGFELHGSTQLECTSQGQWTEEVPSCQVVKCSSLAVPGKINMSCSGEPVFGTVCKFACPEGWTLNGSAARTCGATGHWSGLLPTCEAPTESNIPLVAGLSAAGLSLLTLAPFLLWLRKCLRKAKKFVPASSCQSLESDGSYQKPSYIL

O=C1CCCCCCCCCCC1
inactive: all assays above

C=C(C)C(=O)OCCCCCCCCCCCC
not listed: CD40, CD40 (gene 958)
inactive: all other assays above

c1ccc2c(c1)[nH]c1ccccc12
active: [18] 17 nM
inactive: [1] | [2] | [3] | [4] | [5] | [6] | [7] | [8] | [9] | [10] | [11] | [12] | [13] | [14] | [15] | [16] | [17] | [18] | [19]

C=CC(=O)NC(C)(C)C
inactive: all assays above

C[N+](C)(C)CCCNS(=O)(=O)C(F)(F)C(F)(F)C(F)(F)C(F)(F)C(F)(F)C(F)(F)C(F)(F)C(F)(F)F
inactive: [3] | [4] | [5] | [8] | [11] | [12] | [14] | [16] | [17]
active: [1] 46.1 µM and 48.7 µM | [2] 55.3 µM and 47.5 µM | [6] 38.9 µM and 50.2 µM | [7] 47.8 µM and 53.5 µM | [8] 47.6 µM | [9] 42.7 µM and 46.7 µM | [10] 49.8 µM and 51.4 µM | [15] 30 µM and 44.7 µM | [17] 48.1 µM | [18] 31.3 µM and 39.7 µM | [19] 22.5 µM and 33.8 µM

Fc1ccc(Br)cc1
inactive: all assays above

From PubChem BioAssay (EPA / NIEHS)
